Source: ChEMBL document CHEMBL4513216, “Probing the Open Global Health Chemical Diversity Library for Multistage-Active Starting Points for Next-Generation Antimalarials” (ACS Infect Dis, 2020)
About 8,600 (12%) of roughly 69,000 compounds showed an effect of 50% or more. For the sample, strong results were picked, then their nearest neighbours and some compounds at random.

tested on: Plasmodium berghei; test: Screen against P. berghei liver stage (PbLuc), transformed with Luciferase, at 10uM; format: functional, HepG2; conditions: tested at 10 uM

Compound | INHIBITION
Cn1nnc2c1CCN(Cc1ccoc1)C2COCc1ccccc1 (stereo unspecified) | -6.39%
Cc1nn(CCN2CCSCC2)cc1CNCC1CC1 | -22%
c1cnnc(N2CCCC(NCc3nc(C4CC4)no3)C2)c1 (stereo unspecified) | 58.5%
COCc1nn(C(C)C)c2c1CCN(Cc1cccs1)C2 | 23.5%
O=C1CC(c2ccccc2)C2(CCN(C(=O)c3ccncc3F)CC2)N1 (stereo unspecified) | 32.2%
CC(C)OC(=O)N1C[C@@H]2CC[C@H]1CN(C(=O)c1ccccc1)C2 | -63.6%
CNc1nc2c(s1)C(=O)CN(C(=O)[C@@H](N)Cc1cccc(OC)c1)C2 | 45.6%
O=C(c1ccc(N2CCOCC2)nc1)N1CCCC(n2cccn2)C1 (stereo unspecified) | 31.3%
CCN(CC)C(=O)Cn1cc(-c2nc(-c3ccccc3C)no2)nn1 | -19.1%
O=C(c1ccoc1)N1CC[C@@H]2O[C@@H](COCc3ccccn3)CC[C@@H]21 | 53.2%
Cc1ccc(C(=O)NC2CCN(C(C)C)C2)c(=O)[nH]1 (stereo unspecified) | 20.8%
CCOCC1CN(S(=O)(=O)CC)Cc2cnn(CC3CC3)c21 (stereo unspecified) | 31.7%
CCOc1ccc(S(=O)(=O)C(C)C(=O)Nc2cc(C)no2)cc1 (stereo unspecified) | -11.9%
c1ccc(OCCN2CCC(c3nnc(-c4cccnc4)o3)CC2)cc1 | 20.8%
CNC(=O)C1(C)CCCN1Cc1cnn(C)c1C (stereo unspecified) | 37.8%
Clc1ccccc1CN1CCc2nc(C3CCCCN3)ncc2C1 (stereo unspecified) | 43.2%
CCC1CN(C)c2ccccc2CN1C(=O)CCn1cncn1 (stereo unspecified) | 44%
CC(=O)N1CCc2[nH]cnc2C12CCN(C(=O)Cc1ccccn1)CC2 | 8.31%
Cc1nn(C)c2nc(N3CCC(C(O)c4nccn4C)CC3)sc12 (stereo unspecified) | 12.8%
CCC(CO)N(Cc1ccccn1)Cc1ccc(-c2ccn[nH]2)s1 (stereo unspecified) | 47.2%
CC(C)c1nc2c(n1C)CCN(Cc1cccc(OCC(N)=O)c1)C2 | 7.08%
CC(=O)c1c(F)cccc1N1CCC(NS(=O)(=O)c2ccccc2)CC1 | 78%

Compound | INHIBITION
CN(C)C(=O)c1cccc(CN2CCN(CCO)CC2)c1 | -170%
CC(Cn1cc(Br)cn1)C(=O)Nc1ccc(Cl)cn1 (stereo unspecified) | 56%
Nc1ccnc(N2C[C@H](O)[C@@H](N3CCN(c4ccccn4)CC3)C2)n1 | 37.2%
CC(NC(=O)CN(C)S(C)(=O)=O)c1nnc2n1CCCCC2 (stereo unspecified) | 38.6%
N[C@H]1CN(C(=O)c2ccc3[nH]c(=O)c(=O)[nH]c3c2)C[C@@H]1c1ccccc1 | 34.1%
CC(C)N1CCC(c2n[nH]cc2-c2ccnc(N)c2)C1 (stereo unspecified) | 26.5%
COCCNc1ncc(-c2cccc(F)c2)c(-c2nccn2C)n1 | 25.8%
Cc1ccc(S(=O)(=O)N(CC(N)=O)CC(C)C)cc1C | -14.2%
CC(=O)N1CC(=O)N(c2cnn(C)c2)CC12CCN(Cc1cccs1)C2 (stereo unspecified) | 6.27%
c1cc(-c2n[nH]cc2-c2ccnc(N3CCCCCC3)n2)ccn1 | 50.1%
NC(=O)CN1CCC(c2cncc(-c3cccc(Cl)c3)n2)CC1 | -40.6%
COCCC(=O)NCc1cccnc1-n1cnc2ccccc21 | 33.9%
Cc1nc(C#N)c(N2CCC(c3nc(-c4ccc(F)cc4)no3)CC2)o1 | 34%
CCOCC1CN(c2ccc(C)nn2)Cc2nn(CC)cc21 (stereo unspecified) | 63.5%
Cc1ccc(CN(CCCN2CCOCC2)Cc2cnn(C)c2)o1 | 30.15%
O=C(NCCN1CCCCC1)c1ccoc1 | 16.1%
CC(NCc1cnn(C)c1)c1ccc(OCc2nccn2C)cc1 (stereo unspecified) | 49.5%
Cc1cc(CN2CC[C@H]3C[C@@H](C)O[C@@H]3C2)no1 | 50.9%
CN1C(=O)C[C@H]2[C@H]1CCN2Cc1cccc(C#N)c1 | 7.77%
CNC(=O)[C@@H]1C[C@@H]2CCN(Cc3ccoc3)C[C@H]2O1 | 30.3%
Cc1cnn(C2CN(Cc3nc(-c4ccccc4C)no3)C2)c1 | 89.5%
CC(=O)N1[C@H](CN(C)C)C[C@@H]2CN(C(=O)c3cncc(C)c3)CC[C@@H]21 | 23.5%

Compound | INHIBITION
CC(C)NC1CCc2[nH]c(=O)ccc2C1 (stereo unspecified) | 86.2%
Cc1nn(C)c(N(C)C)c1CNCc1ccc(C(=O)N(C)C)cc1 | -19.9%
Cc1cc(C)cc(C(C)NC(=O)c2ccc(CS(C)(=O)=O)o2)c1 (stereo unspecified) | 54.3%
COc1cccc(CN2CC(=O)N(c3ccccc3C)CC2C)c1OC (stereo unspecified) | 17.8%
CCCS(=O)(=O)N1CC(=O)N(Cc2ccccc2OC)CC(O)C1 (stereo unspecified) | 41.1%
CC(=O)N1Cc2ccccc2C[C@H]1C(=O)N(C)CCc1ccccn1 | 58.1%
CC(=O)N1CCN(Cc2cccs2)CC2(CC(=O)N(C)C2)C1 (stereo unspecified) | -2.35%
Cc1cc(NC(=O)CN(CC2CCOC2)C2CC2)no1 (stereo unspecified) | 21.5%
CCC1CN(CC(=O)NCCC#N)CCO1 (stereo unspecified) | 52.6%
Cc1cc(=O)c(C(=O)N2CCN(C)c3ccccc3C2)c[nH]1 | 43.9%
CSc1cccc(CNC(=O)[C@H]2CNC[C@H](C(=O)N3CCOCC3)C2)c1 | 35.8%
CCc1nc(-c2cncnc2C2CCCNC2)no1 (stereo unspecified) | 20.25%
CCN1C[C@@H]2[C@@H](OC)CCN(S(=O)(=O)c3ccccc3F)[C@@H]2C1 | 21.6%
Cc1ccc(S(=O)(=O)NC[C@H]2OC[C@@H](NCc3cccnc3)[C@@H]2O)cc1 | 57%
CC(C)NC(=O)Nc1ccc(-c2nc3c([nH]2)CCNC3)cc1 | -100%
COc1ccccc1C(O)CNc1nccc(-c2ccc(C)nc2C)n1 (stereo unspecified) | 0.868%
COc1cc([C@@H]2N[C@H](c3nccs3)Cc3ccsc32)cc(OC)c1OC | 47.2%
COc1cccc(Cc2nnc(SCCS(C)(=O)=O)o2)c1 | 49.1%
Cc1cnn(CC2CCCN2Cc2nnc(C3CC3)o2)c1 (stereo unspecified) | 2.3%
Cc1cccc(N2CCC3(CCCN(C(=O)Cc4cccnc4)C3)C2)n1 (stereo unspecified) | 17.5%
COCc1ccccc1CNCc1c(C(C)C)nn(C)c1N(C)C | 20.85%
Cc1nc(Nc2cnccn2)cc(C2CCCN2)n1 (stereo unspecified) | 34.9%

Compound | INHIBITION
Cc1noc([C@H]2COC[C@H]3CN(C(=O)Cc4ccsc4)C[C@H]32)n1 | -32%
CC[C@@H]1N(CC2CCC2)CCC[C@]12CCC(=O)N2Cc1ccncc1 | -8.51%
COCCn1c(=O)n(Cc2ccc(Cl)s2)c2cc(C(=O)O)ccc21 | 32.3%
CC(C)CN1C(=O)C2(CCN(Cc3cccs3)C2)c2ccccc21 (stereo unspecified) | 20.4%
CSc1cccc(CN(C)C(=O)c2cccc(C3CCCNC3)c2)c1 (stereo unspecified) | 60.4%
COc1cccc(-c2noc(C3CCN(Cc4cccs4)C3)n2)c1 (stereo unspecified) | 49.6%
Cc1nn(C)c(Cl)c1C1CCCN1C(=O)c1cccc(C#N)c1 (stereo unspecified) | -38.7%
Cc1nnc2n1CCN(C(=O)c1ccc(Cn3cccc3)cc1)C2 | -18.52%
CN1CCC(N2CCOC[C@H]2c2nc(-c3ccncc3)c[nH]2)CC1 | 35.8%
Cc1cc(C)c(CNC(=O)CCC2CCCO2)c(=O)[nH]1 (stereo unspecified) | 11.45%
Cc1cn(Cc2ccccc2)nc1N | 24.8%
Cc1ccc2nc(CNc3ccccc3C(=O)NC3CC3)cn2c1 | 7.38%
COCc1nc2cc(NCc3ccc(C)o3)ccc2o1 | 11.8%
O=C(NCC1CCOCC1)[C@H]1C[C@@H]2CCN(Cc3ccncc3)C[C@@H]2O1 | 10%
CCCc1cc(=O)[nH]c(-c2ccccc2CN(C)CCC(C)C)n1 | 36.6%
CC(NCC1=Cc2cc(Cl)ccc2OC1)c1nnc2n1CCCC2 (stereo unspecified) | 0.139%
c1cnc2nc(N3CCCC3c3nnc4n3CCCCC4)ccc2n1 (stereo unspecified) | 58.7%
CCc1cn[nH]c1C1CCN(c2cc(C)c3cc(OC)ccc3n2)CC1 | 26.6%
Cc1ccc(C(=O)NCC(C)Cn2cccn2)c(=O)[nH]1 (stereo unspecified) | 58.5%
CN1C(=O)CC(c2cnn(C)c2)C12CCN(C(=O)c1ccco1)CC2 (stereo unspecified) | 10.1%
CCOCC(=O)N1C[C@@H](O)[C@H](N2CCN(c3ccccc3)CC2)C1 | -3.25%
Cc1cc(N2CCN(c3nc4ccccc4cc3CO)CC2)nc(C)n1 | 48.8%

Compound | INHIBITION
O=C(c1cccnc1)N1CCC(c2nc(O)cc(-c3ccncc3)n2)C1 (stereo unspecified) | 1.5%
CC1N(c2cnn(C)c2)C(=O)COC12CCN(CC1CC1)CC2 (stereo unspecified) | -5.25%
O[C@H]1[C@H](NCCSc2ccccn2)c2ccccc2C12CCNCC2 | 52.2%
CC(Cc1ccccc1F)NC(=O)CCC1=NC(=C2N=CN=N2)NO1 (stereo unspecified) | 60.4%
CN(Cc1ccccc1)C(=O)CN1CCCCC1Cn1cncn1 (stereo unspecified) | 25.6%
CC(=O)N1CCCC2(CCC(=O)N2Cc2cccnc2)C1 (stereo unspecified) | 6.27%
CCNc1ncc(C(=O)NCCc2csc(-c3ncccn3)n2)cn1 | 56.6%
C=Cn1cc(CN2CCc3nc(-c4cccnc4)nc(O)c3C2)c(C)n1 | 1.5%
CCc1c(C)nc2ccccc2c1N1CCC(NC(C)=O)CC1 | 37.2%
Cc1cc(C(=O)CN2CCN(c3cnccn3)CC2)c(C)n1C(C)C | 17.7%
Cc1ccc(SCCCNC(=O)c2cn(C3CCC(N)CC3)nn2)cc1 (stereo unspecified) | -164%
CN(C)C(=O)COCC1CN(Cc2ccoc2)Cc2nnn(C)c21 (stereo unspecified) | -3.24%
CC(C)c1nccn1-c1cncc(C2CCCN(C3CCCCC3)C2)n1 (stereo unspecified) | 44.1%
COc1ccc(CC(=O)N2CCN(C)c3ncccc3C2)cc1 | 8.44%
O=C(Cc1c(F)cccc1Cl)Nc1cc(N2CCCC2)ncn1 | -27.8%
Cc1ccc(N2C[C@@H]3CN(C(=O)c4ccccc4)CCO[C@@H]3C2)nn1 | 51.2%
O=C1NCC2(CCCN(C(=O)c3c[nH]nc3C3CCCCC3)C2)O1 (stereo unspecified) | 31.8%
Cc1ccn2c(F)c(C(=O)N3CCC4(CCCN(C)C4=O)C3)nc2c1 (stereo unspecified) | 3.69%
